This passage reports z-score and composite z-score results from PubChem BioAssay.

Assay [1] in a line: HepG2 liver cancer cell viability effects, profiling panel, resazurin fluorescence, 24 h, PK04 Diversity Set (AID 1172). The note with it: higher = more signal. For orientation: Alamar Blue is a resazurin reagent that responds to reducing activity.
The nature of assay [2]: basal S. cerevisiae growth modulation, no modifier, primary screen, OD600, strain BY4716, 24 h, basal condition (AID 1173). The following applies: OD600, 24 h, higher = more signal, called active from +8 up or from −8 down.
A short description of assay [3]: MM1S myeloma cell viability, profiling panel, resazurin fluorescence, basal, 24 h, PK04 Diversity Set (AID 1174).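 Note: MM1S multiple myeloma cell line.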 The following applies: higher = more signal, called active from +8 up or from −8 down.
The target of assay [4] is Dihydroorotate dehydrogenase (quinone), mitochondrial (Plasmodium falciparum (isolate 3D7)) (UniProt Q08210). Put plainly: PfDHODH enzyme inhibitors, primary screen, biochemical, C-terminal His tag, absorbance 600 nm (AID 1175).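 Note: recombinant parasite enzyme with a five histidine tag at its C terminus.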 The note with it: DCIP absorbance 600 nm, higher = more signal, called active from +8 up or from −8 down.
Dihydroorotate dehydrogenase (quinone), mitochondrial (Plasmodium falciparum (isolate 3D7)), sequence (Q08210 whole entry, looked up): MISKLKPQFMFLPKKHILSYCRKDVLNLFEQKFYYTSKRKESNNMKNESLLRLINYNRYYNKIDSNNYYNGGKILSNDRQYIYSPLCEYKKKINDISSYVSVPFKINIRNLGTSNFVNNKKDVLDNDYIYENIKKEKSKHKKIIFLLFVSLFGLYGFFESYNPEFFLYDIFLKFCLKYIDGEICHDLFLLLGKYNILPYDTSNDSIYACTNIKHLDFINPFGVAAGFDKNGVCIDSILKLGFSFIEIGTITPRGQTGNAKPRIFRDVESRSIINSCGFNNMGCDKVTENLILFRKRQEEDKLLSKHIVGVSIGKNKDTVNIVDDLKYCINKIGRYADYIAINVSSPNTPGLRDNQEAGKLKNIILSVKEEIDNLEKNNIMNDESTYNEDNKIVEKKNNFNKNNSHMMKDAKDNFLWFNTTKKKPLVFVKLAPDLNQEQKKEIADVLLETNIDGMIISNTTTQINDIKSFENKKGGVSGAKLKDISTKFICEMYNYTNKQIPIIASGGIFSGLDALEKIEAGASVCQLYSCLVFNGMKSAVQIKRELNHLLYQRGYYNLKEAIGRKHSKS
Assay [5] can be described thus: P. aeruginosa biofilm formation inhibitors, primary screen, strain PAO1, LB-PBS medium, absorbance 600 nm (AID 1176). The following applies: P. aeruginosa PAO1 growth/biofilm, A600, 12 h; higher = more signal.
Assay [6] is described as follows: S. cerevisiae RM11-1a growth modifiers, primary screen, strain RM11-1a, OD600, basal, 24 h (AID 1177).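 Note: cultures grown under basal conditions with no added stressor.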 The following applies: OD600, 24 h, higher = more signal, called active from +8 up or from −8 down.
Assay [7] is described as follows: E. coli acrAB mutant growth effects, primary screen, E. coli filamentation inducers, strain DRC39, OD650, 24 h (AID 1178).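 Note: growth measured as culture turbidity by optical density at 650 nm.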 The note with it: higher = more signal, called active from +8 up or from −8 down.
Assay [8] in a line: E. coli acrAB mutant growth effects, primary screen, E. coli filamentation inducers, strain DRC39, OD650, 48 h (AID 1179).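 Note: screen aims at cell division blockers that make cells filament.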 The following applies: E. coli DRC39 delta-acrAB growth, higher = more signal, called active from +8 up or from −8 down.
Assay [9] can be described thus: RPMI8226 myeloma cell viability, profiling panel, resazurin fluorescence, basal, 24 h, PK04 Diversity Set (AID 1180).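 Note: RPMI8826 multiple myeloma cell line at 5000 cells per well.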 The following applies: higher = more signal.
Assay [10] deals with E3 ubiquitin-protein ligase XIAP (Homo sapiens) (UniProt P98170). In words: XIAP binders, primary screen, biophysical, small-molecule microarray, fluorescence 635 nm (AID 1181).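 Note: score merges 667 nm emission and signal to noise over triplicate slides.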 The following applies: small-molecule microarray binding, higher = more signal.
E3 ubiquitin-protein ligase XIAP (Homo sapiens), sequence (P98170 whole entry, looked up): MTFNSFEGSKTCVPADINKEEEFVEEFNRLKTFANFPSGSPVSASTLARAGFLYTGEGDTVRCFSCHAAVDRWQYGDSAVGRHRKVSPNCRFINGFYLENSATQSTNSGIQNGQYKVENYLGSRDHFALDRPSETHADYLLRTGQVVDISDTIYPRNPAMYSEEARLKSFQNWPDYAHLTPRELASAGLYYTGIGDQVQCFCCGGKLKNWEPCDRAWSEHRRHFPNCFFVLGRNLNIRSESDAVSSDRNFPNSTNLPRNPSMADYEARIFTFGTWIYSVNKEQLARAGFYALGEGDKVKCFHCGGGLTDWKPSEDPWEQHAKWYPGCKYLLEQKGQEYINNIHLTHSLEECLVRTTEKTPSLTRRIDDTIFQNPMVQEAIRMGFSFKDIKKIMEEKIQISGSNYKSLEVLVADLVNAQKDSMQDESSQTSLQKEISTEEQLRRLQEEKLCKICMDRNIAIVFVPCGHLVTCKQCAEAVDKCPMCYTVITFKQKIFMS
Assay [11] has as its system XIP peptide (Xip251-270) binding. In words: small-molecule binders of XIP peptide, primary screen, biochemical, small-molecule microarray, fluorescence 635/667 nm, 0.1 µg/mL protein (AID 1182). The following applies: fluorescent protein binding, 635 nm, higher = more signal, called active from +8 up or from −8 down.
The next assay relates to XIP peptide (Xip251-270). In words: small-molecule binders of XIP peptide, primary screen, biochemical, small-molecule microarray, fluorescence 635/667 nm, 0.5 µg/mL protein (AID 1183). The note with it: small-molecule microarray binding, fluorescence 635 nm; higher = more signal.
The nature of assay [12]: Plasmodium falciparum growth inhibition, primary screen, strain 3D7, DAPI fluorescence, 100 nL (AID 1184).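 Note: parasites grown inside human red blood cells in medium with human serum.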 The note with it: P. falciparum 3D7 growth, 3 d, higher = more signal.
Assay [13] has as its target Homeobox protein Hox-A13 (Mus musculus) (UniProt Q62424). In words: inhibitors of HoxA13-DNA binding, primary screen, biochemical, fluorescence polarization, labeled oligonucleotide (AID 1185). The note with it: 15 min, higher = more signal, called active from +8 up or from −8 down. A general note: Fluorescence polarisation rises when a labelled molecule tumbles more slowly, as on binding a larger partner.

The nature of assay [14]: inhibitors of hydroxyurea-induced Chk1 phosphorylation, primary screen, imaging, HeLa, phospho-Chk1 antibody, percent positive cells (AID 1186). The note with it: hydroxyurea-induced phospho-Chk1 immunofluorescence imaging, higher = more signal.
Assay [15] in a line: inhibitors of hydroxyurea-induced Chk1 phosphorylation, primary screen, imaging, HeLa, phospho-Chk1 nuclear intensity (AID 1187). The following applies: hydroxyurea-induced phospho-Chk1 immunofluorescence imaging, higher = more signal.

Molecules are shown by their SMILES. Activity calls are given as the source filed them. Unless noted, the rule behind the calls is not given here.

Homeobox protein Hox-A13 (Mus musculus), sequence (Q62424 whole entry, looked up): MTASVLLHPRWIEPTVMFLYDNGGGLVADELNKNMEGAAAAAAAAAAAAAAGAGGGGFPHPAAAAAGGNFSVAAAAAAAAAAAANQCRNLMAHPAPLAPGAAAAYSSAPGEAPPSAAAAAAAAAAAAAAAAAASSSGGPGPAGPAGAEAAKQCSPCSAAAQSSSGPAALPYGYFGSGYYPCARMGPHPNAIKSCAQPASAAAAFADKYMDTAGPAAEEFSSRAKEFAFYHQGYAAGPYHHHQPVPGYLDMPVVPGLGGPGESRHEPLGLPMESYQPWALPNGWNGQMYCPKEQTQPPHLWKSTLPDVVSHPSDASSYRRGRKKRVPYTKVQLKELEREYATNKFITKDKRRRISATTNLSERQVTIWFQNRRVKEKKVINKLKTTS

Consider `COC(=O)[C@@H]1N=C(c2ccc(OCCCO)cc2)O[C@@H]1c1ccccc1`, for which the z-score in assay [1] is 1.64; in assay [2], -2.99 (inactive); in assay [3], 1.09 (inactive); in assay [5], -0.484 (inactive); in [6], -0.763 (inactive); in assay [7] it was 0.714 (inactive). The z-score in [8] was 0.129 (inactive); in assay [9] it was 1.5; in [12], -0.641; in assay [13], -4.34 (inactive); in assay [14], -0.4 (inactive); in assay [15], -0.301 (inactive). Besides, the composite z-score was -0.103 (inactive) in assay [4], 0.761 in [10], 0.178 (inactive) in [11] and 0.759 in the assay with XIP peptide (Xip251-270).
As for `CCCCCCCCCCC(O)C1C=CC2C(=O)N(c3ccccc3)C(=O)C2N1Nc1ccc(C#N)cc1` (stereo not given), the z-score in assay [1] was -2.08; in assay [2], 1.18 (inactive); in assay [3] it was -0.653 (inactive); in assay [5], 0.571 (inactive); in [6], 1.25 (inactive); in assay [7], -0.275 (inactive). Also, the z-score is 0.598 (inactive) in [8]; -2.09 in [9]; -0.562 in assay [12]; -1.23 (inactive) in assay [13]; 0.0905 (inactive) in assay [14]; 0.15 (inactive) in [15]. Further, the composite z-score is 0.481 (inactive) in assay [4], 1.38 in assay [10], 1.53 (inactive) in assay [11] and 0.419 in the assay on XIP peptide (Xip251-270).
For `COc1cc2c(cc1O)C(c1cccs1)N(Cc1cc3c(cc1Br)OCO3)CC2` (stereo not given), the z-score was -0.608 in [1]; -1.4 (inactive) in assay [2]; -0.511 (inactive) in [3]; -0.227 (inactive) in [5]; 0.488 (inactive) in assay [6]; -0.284 (inactive) in assay [7]. The z-score in assay [8] is -1 (inactive); in assay [9], -1.59; in assay [12] it was -1.57; in assay [13], -1.01 (inactive); in [14], -0.117 (inactive); in [15] it was 0.128 (inactive). For the same compound, the composite z-score in assay [4] was -1.88 (inactive); in assay [10] it was 0.483; in assay [11], -0.177 (inactive); in the assay on XIP peptide (Xip251-270) it was 0.867.
Regarding `COc1cc2c(cc1O)C(c1ccc(CN3CCCC3)cc1)N(Cc1cc3c(cc1Br)OCO3)CC2` (stereo not given), the z-score is 0.686 in assay [1]; -0.714 (inactive) in assay [2]; -1.44 (inactive) in assay [3]; -0.0218 (inactive) in assay [5]; -0.365 (inactive) in assay [6]; -1.36 (inactive) in assay [7]. Further, the z-score in [8] was -1.01 (inactive); in assay [9], 0.174; in [12] it was -2.36; in assay [13], -1.73 (inactive); in assay [14], 0.055 (inactive); in assay [15], 0.174 (inactive). In addition, the composite z-score is -0.296 (inactive) in assay [4], -0.123 in assay [10], 0.0473 (inactive) in [11] and 0.723 with XIP peptide (Xip251-270).
`Cc1ccc(N2C(=O)c3ccccc3[C@@H](C(=O)NCCCN(C)C)[C@@H]2c2ccc(CO)cc2)nc1`: the z-score in [1] is 0.258; in [2], -0.957 (inactive); in assay [3], -0.252 (inactive); in assay [5], -0.397 (inactive); in assay [6], -0.64 (inactive); in assay [7], -0.152 (inactive). In addition, the z-score in assay [8] is 0.327 (inactive); in assay [9], 0.262; in assay [12] it was -0.235; in [13], -2.34 (inactive); in assay [14], 0.026 (inactive); in assay [15], -0.303 (inactive). Moreover, the composite z-score was -0.746 (inactive) in assay [4], -0.102 in assay [10], 1.9 (inactive) in [11] and 0.148 with XIP peptide (Xip251-270).
Turning to `CC(=O)NCCCC[C@@H]1NC(=O)[C@@H]2C[C@H](C(=O)NCCCCCN)[C@H](c3ccc(O)cc3)N2C1=O`, the z-score in assay [1] was -0.714; in [2] it was -0.12 (inactive); in assay [3], 0.707 (inactive); in [5] it was 0.0094 (inactive); in assay [6] it was -0.0659 (inactive); in [7], -0.139 (inactive). The z-score was -0.515 (inactive) in assay [8]; 0.0794 in [9]; -1.13 in assay [12]; -3.21 (inactive) in assay [13]; 0.156 (inactive) in assay [14]; 0.317 (inactive) in assay [15]. Also, the composite z-score was 0.143 (inactive) in [4], 0.492 in assay [10], 0.0292 (inactive) in assay [11] and 0.891 with XIP peptide (Xip251-270).
Take `COCCOC(=O)N1C(=O)[C@@]2(c3cc(C#CCCO)ccc31)[C@H](c1ccc(OCCO)cc1)N1[C@H](c3ccccc3)[C@H](c3ccccc3)OC(=O)[C@H]1[C@@H]2C(=O)Nc1nc2ccccc2s1`: the z-score is 0.32 in assay [1]; 1.9 (inactive) in assay [2]; -0.344 (inactive) in [3]; 1.56 (inactive) in assay [5]; 2.38 (inactive) in assay [6]; -0.0627 (inactive) in assay [7]. Besides, the z-score in assay [8] is 0.0759 (inactive); in [9] it was -0.687; in assay [12], 0.335; in assay [13] it was 0.838 (inactive); in [14], -0.0639 (inactive); in [15], -0.355 (inactive). Also, the composite z-score in assay [4] is -0.719 (inactive); in [10] it was -0.124; in [11], 0.514 (inactive); in the assay on XIP peptide (Xip251-270), 0.509.
For `COc1cc(NN2C(C(O)c3cc(OC)c(OC)c(OC)c3)C=CC3C(=O)N(C)C(=O)C32)cc(OC)c1OC` (stereo not given), the z-score in [1] is -0.177; in [2] it was 0.712 (inactive); in assay [3] it was -0.464 (inactive); in [5] it was 0.366 (inactive); in assay [6] it was 0.276 (inactive); in assay [7], -0.0468 (inactive). In addition, the z-score was 0.179 (inactive) in assay [8]; -0.97 in [9]; -0.354 in assay [12]; -4.51 (inactive) in assay [13]; -0.325 (inactive) in [14]; -0.328 (inactive) in assay [15]. Also, the composite z-score was -1.27 (inactive) in assay [4], -0.144 in assay [10], 0.248 (inactive) in assay [11] and 0.438 in the assay with XIP peptide (Xip251-270).
Take `COCC(=C=CC[C@H](O)c1ccccc1OCCO)C[C@H](O)c1ccccn1`: the z-score in assay [1] was 0.839; in [2], -0.329 (inactive); in [3] it was 0.324 (inactive); in assay [5] it was 0.354 (inactive); in [6], -0.115 (inactive); in [7] it was 0.696 (inactive). The z-score in assay [8] was 0.547 (inactive); in assay [9] it was -0.543; in assay [12] it was -0.259; in assay [13], -4.52 (inactive); in assay [14], -2.25 (inactive); in assay [15], -1.6 (inactive). Also, the composite z-score in assay [4] is -2.09 (inactive); in assay [10] it was -0.102; in assay [11], -0.488 (inactive); with XIP peptide (Xip251-270), 0.0608.
In the case of `C=CCC(OC(C)=O)[C@@H]1[C@@H](N(Cc2cc3ccccc3o2)C(=O)Cc2ccc(F)cc2)c2cc(OCCCO)ccc2N1C(=O)Cc1ccc2ccccc2c1` (stereo not given in full), the z-score in assay [1] was 0.278; in assay [2], -0.0417 (inactive); in assay [3] it was 0.72 (inactive); in assay [5], 0.526 (inactive); in [6] it was -0.146 (inactive); in assay [7], -1 (inactive). The z-score in assay [8] was -0.861 (inactive); in [9], 0.189; in assay [12] it was 0.694; in assay [13] it was -1.9 (inactive); in assay [14], 0.725 (inactive); in assay [15] it was 0.113 (inactive). Also, the composite z-score was -13.4 (active) in assay [4], 0.109 in assay [10], -0.0865 (inactive) in [11] and -0.507 in the assay with XIP peptide (Xip251-270).
